# Compound activity (PubChem BioAssay)
# An excerpt weighted towards active compounds, which were near 1.8% of everything screened.
# p53ts 32C kill: kills p53ts cells at the permissive temperature; H1299-p53A138V at 32C, ATP luminescence viability, 24 h; Potency, µM (top dose mostly 46.1 µM), without a hit: at the highest dose activity change, negative = cytotoxicity, hits mostly cytotoxic; 0.93% of 130,000 active;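 also: 0% = DMSO and -100% = full killing by reference compound; nearly all actives have a fitted effect of over 55% in size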
#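 Cells: H1299 p53ts (A138V), 600/well, pre-incubated 16–30 h at 37C. Cpd up to 46 uM, 24 h, 32C. Readout: ATPlite luminescence, 20 min RT. Normalization: DMSO vs tamoxifen 100 uM. AC50 by Hill equation.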
# p53ts 39C kill: cytotoxicity in p53ts cells at nonpermissive temperature; H1299-p53A138V viability at 39C, ATP luminescence, 24 h; Potency, µM (top dose mostly 46.1 µM), for the others: top-dose activity change, negative = cell killing, most hits filed as cytotoxic; 1.5% of 130,000 active; also: % is scaled to controls: 0 for no effect and ±100 for the full control effect; nearly all actives have a fitted effect of over 55% in size
# IkB signaling: suppresses IkB signaling in ABC-DLBCL reporter cells; ABC-DLBCL IkBa-CBG/CBR dual luciferase ratio, 4 h; response scale: scaled: untreated 0%, proteasome inhibitor 100%; Potency, µM (top dose mostly 57.1 µM), for the others: at the highest dose IkBa stabilization activation; 0.04% of 110,000 active; AID 445; active = well fitted curve in the direction sought with a large enough effect in the signal ratio, not every such curve was filed as active; inconclusive = small, poorly fitted or top-dose-only effect, or a change in a side signal; the % refers to the signal ratio;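 also: the direction sought is a rising ratio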
#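 In this assay, an IκBα–CBG68 fusion accumulates when IKK-driven degradation is blocked; native CBR normalizes for cell number. OCI-Ly3 cells were treated 4 h with compound and doxycycline, then green and red light read after Chroma-Glo addition.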
# Peg3 imprint: genomic imprint erasure induction; mouse ES Peg3-LacZ reporter, beta-gal luminescence, 40 h; Potency, µM (series often up to 60.7 µM), inactives show at the highest dose activity change, positive = activation, most hits filed as activators; 0.02% of 110,000 active
#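 Imprint erasure is scored as LacZ activity from the silenced maternal Peg3 allele in feeder-free female ES cells cultured 40 h with LIF. Luminescence is normalized to in-plate negative controls and fitted to the Hill equation.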
# Numbers without * were called inactive; ? = inconclusive; . = no result shown; [ ] = another dose, or the depositor's remark. Unless noted, calls follow the shape of the dose curve; as a rule, active = well fitted curve in the direction sought with a large enough effect; inconclusive = small, poorly fitted or top-dose-only effect, or another doubt; inactive = no such curve, though single readings can be large; an effect the other way counts as inactive or inconclusive. Potency is read from the fitted curve at half-maximal effect.
SMILES,p53ts 32C kill,p53ts 39C kill,IkB signaling,Peg3 imprint
Fc1ccc(C2=CC(c3ccc(F)cc3)n3c(nc4ccccc43)N2)cc1 (stereo not drawn),10µM*,13µM*,?,-21%[10.9 µM]
Oc1c(I)cc(Cl)c2cccnc12,?,7.9µM*,?,-31%
Cc1ccc(-c2nc3sc(CCNC(=O)c4ccc(Br)o4)c(C)n3n2)cc1,?,?,?,-12%[10.9 µM]
COc1cc2c(cc1OC)CN(C(=O)CC1CC3CCC1C3)CC2 (stereo not drawn),10µM*,13µM*,?,-66%
CSc1ccc(/C=C/c2nc3ccccc3n2S(=O)(=O)c2ccc(Br)cc2)cc1,3.2µM*,1.1µM*,?,-22%[10.9 µM]
COc1ccc(/C=N/Nc2nncc3ccccc23)cc1,.,3.2µM*,.,.
CC1(C)CCCC(C)(C)N1CC(O)COCCOc1ccc(Br)cc1 (stereo not drawn),?,4.5µM*,.,.
CCCCOc1ccccc1CC1C(=O)Nc2ccc(Br)cc21 (stereo not drawn),?,13µM*,-3%,-20%[10.9 µM]
Cc1csc(=NC(=O)c2ccccc2)n1C,-25%,-21%,.,.
O=S(=O)(NCC(c1ccccc1)N1CCc2ccccc21)c1ccc(Cl)cc1 (stereo not drawn),17%,25µM*,2%,-10%[10.9 µM]
Cc1ccc(NS(=O)(=O)c2ccc3[nH]c4c(c3c2)CCCCCC4)cc1Cl,1%,25µM*,?,-6%[10.9 µM]
O=C1OC2(CCCCC2)OC(=O)C1=CNc1ccc2c(c1)OCO2,3%,1%,2%,-2%
COC(=O)c1scc(-c2ccc(C)cc2)c1S(=O)(=O)Nc1cccc(C(F)(F)F)c1,2%,-10%,1%,-3%[10.9 µM]
Cc1ccc(-n2ncc3c(N(CCO)Cc4ccccc4)ncnc32)cc1,-17%,?,-2%,-10%[10.9 µM]
Cc1ccc(-c2nc3ccccc3[nH]2)s1,13µM*,13µM*,?,-91%
CC1(C)CCC2=C(O1)c1ccccc1C(=O)C2=O,5µM*,5µM*,?,-79%
Cc1cccc(C)c1Nc1nc2ccccc2o1,0%,-14%,2%,-2%
CCOC(=O)c1cnc(-n2nc(C)cc2C)nc1N(C)C,3.2µM*,2µM*,-4%,-55%
CN(C)c1nc(N)c(C(=O)Nc2cccnc2)nc1Cl,13µM*,5µM*,.,-41%
Brc1ccc(-c2nc(-c3ccncc3)no2)o1,-6%,0%,-1%,-27%
Nc1ncnc2c1nc(Cl)n2C1OC(CO)C(O)C1O (stereo not drawn),?,?,.,-10%
CC(C)(C)c1ccc(C2Sc3ccccc3NC3=C2C(=O)c2ccccc23)cc1 (stereo not drawn),-5%,2%,?,-16%[10.9 µM]
O=C(NCCCN1CCN(c2cccc(Cl)c2)CC1)c1sc2ncccc2c1-n1cccc1,-8%,?,?,-15%[10.9 µM]
CCOC(=O)c1ccc(NC(=O)c2nsc3ccccc23)cc1,?,13µM*,?,-47%[10.9 µM]
c1csc(-c2nc3ccccc3[nH]2)c1,-21%,-15%,2%,-73%
SMILES,p53ts 32C kill,p53ts 39C kill,IkB signaling,Peg3 imprint
CCCCNC(=O)CCC(=O)NNc1nc2ccccc2c2nc(-c3ccccc3)nn12,-2%,13µM*,3%,?
O=C(Nc1ccc(Cl)cc1Cl)c1cc(S(=O)(=O)N2CCN(c3ccccc3F)CC2)ccc1F,7%,34%,?,-13%[10.9 µM]
Cc1cccc(OCCCCn2c(C3CC(=O)N(c4ccccc4Cl)C3)nc3ccccc32)c1 (stereo not drawn),?,16µM*,-2%,-3%[10.9 µM]
CCCN(CCC)CCCNC(=O)c1cc2c(-c3ccc(Cl)cc3)nn(C)c2s1,-10%,13µM*,?,2%[10.9 µM]
CCc1ccc(-n2c(SCc3ccccc3C)nc3[nH]ncc3c2=O)cc1,?,25µM*,?,-12%[10.9 µM]
CCCCCCC1C(C#N)=C(N)OC2=C1C(=O)CCC2 (stereo not drawn),13µM*,16µM*,6%,-15%
CN(C)c1ccc(-c2nc(-c3ccccn3)no2)cc1[N+](=O)[O-],-19%,-12%,0%,-8%[10.9 µM]
Cc1ccc(-n2ncc3c(NC(C)c4ccccc4)ncnc32)cc1 (stereo not drawn),?,?,?,-12%[10.9 µM]
CC(=O)OC(C)(C)N=Nc1ccc(Br)cc1,.,.,0%[11.4 µM],.
CC(C)(C)c1ccc(S(=O)(=O)N2CCN(CCC#N)CC2)cc1,3%,13%,-1%,-6%
O=C(CCS(=O)(=O)c1nc(-c2ccc3c(c2)OCO3)cc(C(F)(F)F)n1)Nc1ccc(Br)cc1,?,3.2µM*,?,-10%[10.9 µM]
CCOc1cccc2sc(N3CCN(C(=O)C(C)(C)C)CC3)nc12,2%,?,-4%,6%[10.9 µM]
